From PubChem
A350 autofl: compound fluoresces in the Alexa 350 spectral region; Compound autofluorescence, 340/450 nm, Alexa 350 dye-equivalents; stronger effect = higher value; 11% of 59,000 active; max dye-equivalent concentration, M; in the data active = max dye-equivalent concentration above about 10 nM; inconclusive = mostly about 1.1 nM to 9.6 nM
CRE Fsk mod: alters forskolin-stimulated CRE reporter signaling in CHO cells. Potency, µM (highest dose often 38.2 µM), inactives show at the highest dose activity change, negative = inhibition, usual class: activators. CHO CRE-bla reporter (cAMP response element driving beta-lactamase), forskolin EC10, beta-lactamase ratio. 2.5% of 71,000 active. AID 662; active = well fitted activation curve with a large enough effect in the signal ratio, with a control signal flat, not every such curve was filed as active; inconclusive = small, poorly fitted or top-dose-only effect, or effect the other way, or a change in a side signal; the % refers to the signal ratio; note: potency is the fitted concentration of half-maximal effect; % of control where 0% means no effect
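Reporter-gene assay: CHO cells with beta-lactamase behind cAMP responsive elements, co-treated with compound and EC10 NKH 477 for 3 hours at 37 degrees Celsius. Activity came from the 460/530 nm CCF4 emission ratio.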
HADH2 inhib: HADH2 (human) dehydrogenase inhibition; Q99714; recombinant HADH2, NADH fluorescence, beta-hydroxybutyryl-CoA; Potency, µM (series often up to 57.1 µM), inactives show at the highest dose activity change, negative = inhibition, actives largely listed as inhibitors; 3.4% of 73,000 active; note: potency is the fitted concentration of half-maximal effect; % is set by controls: 0 for no effect and ±100 for the full control effect; nearly all actives have a fitted effect of over 60% in size
Target sequence (Q99714 whole entry, looked up, one chain of several): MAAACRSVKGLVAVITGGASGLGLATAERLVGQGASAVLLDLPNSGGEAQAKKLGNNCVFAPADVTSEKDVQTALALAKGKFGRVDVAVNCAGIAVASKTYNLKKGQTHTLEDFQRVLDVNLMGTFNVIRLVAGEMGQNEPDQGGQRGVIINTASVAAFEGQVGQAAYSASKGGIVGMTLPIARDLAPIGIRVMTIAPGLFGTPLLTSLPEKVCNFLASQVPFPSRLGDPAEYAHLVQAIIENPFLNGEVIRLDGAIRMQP
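20 nM HADH2 + cpd, 15 min RT; add 1 mM NAD+/90 uM beta-hydroxybutyryl-CoA; kinetic fluorescence 360/450 nm, 4 min. Tris-HCl pH 9.0, 0.01% Tween-20.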
HSD17B inhib: blocks hydroxysteroid 17-beta dehydrogenase activity | Q99714 | recombinant HSD17B10, NADH fluorescence kinetic | Potency, µM (highest dose often 57.1 µM), without a hit: top-dose activity change, negative = inhibition, usual class: inhibitors | 7.6% of 75,000 active;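 note: the protocol describes HADH2 (HSD17B10) and not the HSD17B4 of the title; potency is the fitted concentration of half-maximal effect; % is set by controls: 0 for no effect and ±100 for the full control effect; nearly all actives have a fitted effect of over 70% in size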
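Activity followed as NADH fluorescence increase (ex 360, em 450 nm) every 30 seconds for 4 min, using final 90 uM beta-hydroxybutyryl CoA and 1 mM NAD+. Recombinant His-tagged enzyme, 20 nM, pH 9.0 Tris buffer, 15 min compound preincubation.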
AID923: qHTS Assay for Allosteric/Competitive Inhibitors of Caspase-1: Spectroscopic Profiling in AFC Spectral Region. 1.1% of 75,000 active. compound fluorescence, AFC spectral region (405/520 nm). Potency, µM (highest dose often 57.5 µM), for inactives: at the highest dose fluorescence increase, usual class: activators; note: potency is the fitted concentration of half-maximal effect; 0% is about no effect
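Compound autofluorescence profiled at 405 nm ex/520 nm em during kinetic caspase 1 run (50 nM enzyme, 5 uM Ac-WEHD-AFC, HEPES pH 7.5, 10 mM DTT). Titration up to 57 uM; baseline from regression intercept, normalized to AFC standard curve.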
4-MU autofl: compound fluoresces in the 4-MU spectral region; 11% of 59,000 active; compound autofluorescence, 340/450 nm, 4-MU equivalents; stronger effect = higher value; max dye-equivalent concentration, M; in the data active = max dye-equivalent concentration above about 10 nM; inconclusive = mostly about 1.1 nM to 9.6 nM
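Intrinsic fluorescence at 340/450 nm (ex/em) was read after 15 min at room temperature in pH 8.0, 100 mM Tris. Each compound concentration expressed as 4-MU-equivalent concentration from a six-point 4-MU standard series on each plate.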
The depositor's hits bear a star; [ ] = another dose, or the depositor's remark. The list is not random: actives were taken first. Their share in the collection is about 14%. Unless noted, calls come from the whole dose curve; as a rule, active = well fitted curve in the direction sought with a large enough effect; inconclusive = small, poorly fitted or top-dose-only effect, or another doubt; inactive = no such curve, though single readings can be large; an effect the other way counts as inactive or inconclusive.

COC(=O)N1CC=CC1(C)C(=O)O (centres undefined) was read as CRE Fsk mod 3%, HADH2 inhib -11%, HSD17B inhib -2% and AID923 0%.
For COc1cccc([C@@H]2Oc3ccc(OC)cc3/C(=N/O[C@@H](C)CN3CCCCc4nc(C)c(C)cc43)[C@@H]2O)c1 the results were HADH2 inhib 1%[11.4 µM], HSD17B inhib 1%[11.4 µM] and AID923 3%[11.5 µM].
`COc1cc2nc(NC(=O)c3ccc(Cl)cc3)[nH]c(=O)c2cc1OC` gave A350 autofl 1.6e-07M*, CRE Fsk mod -8%, HADH2 inhib -10%, HSD17B inhib -15%, AID923 1% and 4-MU autofl 1.8e-07M*.
COC(=O)[C@@]1(Cc2ccc(F)cc2)[C@H]2c3cc(C(=O)N(C)C)n(Cc4cccc5ccccc45)c3C[C@H]2CN1C(=O)c1ccccc1 was read as CRE Fsk mod 18%, HADH2 inhib 11%, HSD17B inhib 5% and AID923 1%.
For C/C=C/Cn1c(N(C)Cc2ccccc2)nc2c1c(=O)[nH]c(=O)n2C the results were CRE Fsk mod 10µM*, HADH2 inhib -2%, HSD17B inhib 9% and AID923 -2%.
For Cc1cc(C)cc(Nc2cc(C)nc3nc(C)nn23)c1 the results were CRE Fsk mod inconclusive, HADH2 inhib 7%, HSD17B inhib -1% and AID923 2%.
Screening Cc1c(C(=O)O)nc(/C=C\C(=O)O)[nH]c1=O returned A350 autofl inactive, CRE Fsk mod 3%[7.6 µM], HADH2 inhib 4%[11.4 µM], HSD17B inhib -1%[11.4 µM], AID923 -2%[11.5 µM] and 4-MU autofl inactive.
For NC(=O)CSc1nnc(-c2ccncc2)n1-c1ccc(Cl)cc1 the results were CRE Fsk mod -9%, HADH2 inhib 13%, HSD17B inhib 5% and AID923 -3%.
`C=CC[C@@H]1C=C[C@@H](O/N=C\c2ccc(C(=O)N3[C@H](c4ccc(C)cc4)[C@@H](C)CC[C@H]3C(=O)OC)cc2)[C@@H](CO)O1` gave HADH2 inhib 8%[11.4 µM], HSD17B inhib 0%[11.4 µM] and AID923 -1%[11.5 µM].
Cc1nc(N2CCOCC2)c2nc(-c3ccccc3)n(CCCN(C)C)c2n1 was read as CRE Fsk mod 5%, HADH2 inhib inconclusive, HSD17B inhib 25µM* and AID923 -1%.
`Oc1c(C(c2cccs2)N2CCOCC2)sc2ncnn12` (centres undefined) gave CRE Fsk mod 13µM*, HADH2 inhib inconclusive, HSD17B inhib inconclusive and AID923 -1%.
Brc1ccc(-c2cn3cccnc3n2)cc1 was read as A350 autofl 4e-07M*, CRE Fsk mod -2%, HADH2 inhib 4µM*, HSD17B inhib 7.9µM*, AID923 1% and 4-MU autofl 4e-07M*.
For CC(=O)C1=C(O)C(=O)N(c2cc(C(C)(C)C)on2)C1c1ccc(Br)cc1 (centres undefined) the results were A350 autofl 1e-08M*, CRE Fsk mod -5%, HADH2 inhib -4%, HSD17B inhib -10%, AID923 -2% and 4-MU autofl 1e-08M*.
Screening O=C(O)[C@H](Cc1ccc(O)c([N+](=O)[O-])c1)N1C(=O)c2ccccc2C1=O returned A350 autofl inactive, CRE Fsk mod 7%[7.6 µM], HADH2 inhib 1%[11.4 µM], HSD17B inhib 8%[11.4 µM], AID923 0%[11.5 µM] and 4-MU autofl inactive.
For O=C(CSc1nnc(-c2ccco2)n1Cc1ccccc1)c1ccc(F)cc1 the results were A350 autofl inconclusive, CRE Fsk mod -7%, HADH2 inhib -2%, HSD17B inhib inconclusive, AID923 3% and 4-MU autofl inactive.
`Cc1cc(C)c2c(n1)nn1c(C3CC3)cc(C(F)(F)F)nc21` gave A350 autofl 1.3e-08M*, CRE Fsk mod 20%, HADH2 inhib -7%, HSD17B inhib -3%, AID923 1% and 4-MU autofl 1.4e-08M*.
`CCSc1nnc(-c2ccc(S(=O)(=O)N3CCCC3)cc2)n1C` gave A350 autofl inactive, CRE Fsk mod 12%, HADH2 inhib -25%, HSD17B inhib 32µM*, AID923 -1% and 4-MU autofl inactive.
`FC(F)(F)c1cccc(-c2nc3nc(Cl)c(Cl)nc3[nH]2)c1` gave A350 autofl 1.3e-06M*, CRE Fsk mod 13%[7.6 µM], HADH2 inhib -25%[11.4 µM], HSD17B inhib 4µM*, AID923 4%[11.5 µM] and 4-MU autofl 1.2e-06M*.
Screening CCCCN(Cc1cc2cc(OC)ccc2[nH]c1=O)C(=O)c1ccccn1 returned A350 autofl 4.1e-07M*, CRE Fsk mod 16%, HADH2 inhib inconclusive, HSD17B inhib 32µM*, AID923 0% and 4-MU autofl 3.1e-07M*.
COC(=O)c1[nH]c2cc(OC)ccc2c1NC(=O)c1ccc2c(c1)OCO2 was read as HADH2 inhib -15%, HSD17B inhib 66% and AID923 2%.
Screening c1ccc(CN2COc3c(ccc4c5c(ccc34)CN(Cc3ccccc3)CO5)C2)cc1 returned A350 autofl inactive, CRE Fsk mod -7%[7.6 µM], HADH2 inhib 4%[11.4 µM], HSD17B inhib 2%[11.4 µM], AID923 0%[11.5 µM] and 4-MU autofl inactive.
Cc1cc(NC(=O)c2cc(-c3ccccc3)on2)n(-c2ccccc2)n1 was read as A350 autofl inactive, CRE Fsk mod inconclusive, HADH2 inhib 14%, HSD17B inhib inconclusive, AID923 -2% and 4-MU autofl inactive.
`Cn1c(=O)[nH]c(=O)c2c1nc(CN1CCN(c3cccc(Cl)c3)CC1)n2CCc1ccccc1` gave A350 autofl inactive, CRE Fsk mod 13µM*, HADH2 inhib 7%, HSD17B inhib 15%, AID923 -1% and 4-MU autofl inactive.
Cc1cc(-c2nc3ncccc3o2)ccc1N was read as A350 autofl 2.4e-06M*, CRE Fsk mod inconclusive, HADH2 inhib inconclusive, HSD17B inhib 16µM*, AID923 6% and 4-MU autofl 3.7e-06M*.
Cc1ccc2[nH]c(=O)c(CN(Cc3ccco3)C(=O)c3cccs3)cc2c1 was read as A350 autofl inactive, CRE Fsk mod -8%, HADH2 inhib 10%, HSD17B inhib 1%, AID923 -1% and 4-MU autofl inactive.
For COc1ccccc1CC(=O)Nc1ccc(O)cc1C(=O)O the results were A350 autofl inconclusive, CRE Fsk mod -1%, HADH2 inhib inconclusive, HSD17B inhib 32µM*, AID923 1% and 4-MU autofl inconclusive.
`CCOC(=O)c1[nH]c2ccc(OC)cc2c1NC(=O)c1nonc1C` gave A350 autofl inconclusive, CRE Fsk mod 4µM*, HADH2 inhib 8%, HSD17B inhib -28%, AID923 3% and 4-MU autofl inactive.
`CN1CC[C@@]2(CCCN(C(=O)c3cc(C(F)(F)F)cc(C(F)(F)F)c3)C2)C1` gave A350 autofl inactive, CRE Fsk mod -6%, HADH2 inhib 3%, HSD17B inhib 2%, AID923 1% and 4-MU autofl inactive.
